Hsp90 Hop PPI – changes Hsp90-Hop TPR2A binding signal, up or down. AID 595. Potency, µM (doses to about 57 µM), without a hit: top-dose activity change, negative = inhibition. AlphaScreen TPR2A-His6 binding biotin-Hsp90 C-terminal peptide. 71,000 compounds, 0.44% hits; active = well fitted curve in either direction with a large enough effect; inconclusive = small, poorly fitted or top-dose-only effect, or another doubt
Tau filament bind – tau filament binding; Potency, µM (top dose mostly 57.1 µM), inactives show top-dose activity change, negative = inhibition; 71,000 compounds, 2% hits; recombinant tau filaments, thioflavin S fluorescence, 15 h; filaments grown with octadecylsulfate alongside compound;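 also: actives lower thioflavin S fluorescence by blocking filaments or displacing dye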
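His-tagged recombinant human tau (exons 2, 3 and 10 included), 1 uM, was induced to fibrillize by 30 uM sodium octadecylsulfate with compound present. After 15 h at 37 C, thioflavine S fluorescence (ex 450, em 510 nm) was read.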
Bst PK mod – alters activity of Bacillus stearothermophilus pyruvate kinase | purified pyruvate kinase, luminescence ATP production; ribose 5-phosphate activator present at AC10 | Potency, µM | 51,000 compounds, 1.2% hits; in the data active = potency below about 11 µM; inconclusive = mostly about 12 µM to 25 µM;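 the screen sought inhibitors and activators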;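 also: scaled between full activation by ribose 5 phosphate and full inhibition by luteolin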
FLuc inh – firefly luciferase inhibition; P08659; purified firefly luciferase, luminescence, 8 min; Potency, µM (top dose mostly 57.1 µM), inactives show at the highest dose activity change, negative = inhibition, actives largely listed as inhibitors; 72,000 compounds, 2.2% hits; also: nearly all actives have a fitted effect of over 40% in size
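Luminescence read-out after 8 min at room temperature; enzyme reaction used luciferin plus 10 uM ATP (linear range) in imidazole buffer pH 7.2 with KCl, MgCl2, Tween 20 and BSA. Each sample was run as a titration.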
ALOX15 inhib – blocks human 15-lipoxygenase activity; purified 15hLO-1, xylenol orange hydroperoxide absorbance; Potency, µM (top dose mostly 57.1 µM), for the others: top-dose activity change, negative = inhibition, hits mostly inhibitors; 74,000 compounds, 1.4% hits; AID 887; also: nearly all actives have a fitted effect of over 55% in size
Target sequence (P16050 whole entry, looked up): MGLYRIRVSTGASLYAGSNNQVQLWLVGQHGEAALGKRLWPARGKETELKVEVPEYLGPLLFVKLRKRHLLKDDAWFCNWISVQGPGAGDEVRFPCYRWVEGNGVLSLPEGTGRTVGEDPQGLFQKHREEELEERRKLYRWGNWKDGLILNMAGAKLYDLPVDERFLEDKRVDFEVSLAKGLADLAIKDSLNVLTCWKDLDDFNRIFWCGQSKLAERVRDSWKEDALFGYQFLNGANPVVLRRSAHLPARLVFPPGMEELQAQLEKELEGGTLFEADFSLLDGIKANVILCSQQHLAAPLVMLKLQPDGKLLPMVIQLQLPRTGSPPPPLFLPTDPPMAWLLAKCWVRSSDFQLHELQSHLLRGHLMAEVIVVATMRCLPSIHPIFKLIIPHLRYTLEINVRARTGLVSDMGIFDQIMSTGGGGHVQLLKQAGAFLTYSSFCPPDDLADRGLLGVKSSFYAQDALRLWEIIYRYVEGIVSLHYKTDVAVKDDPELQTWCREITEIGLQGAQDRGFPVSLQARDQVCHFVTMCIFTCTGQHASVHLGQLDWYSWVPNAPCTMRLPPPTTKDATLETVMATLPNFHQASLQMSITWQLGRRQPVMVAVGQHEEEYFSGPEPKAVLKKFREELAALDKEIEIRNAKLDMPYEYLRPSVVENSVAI
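Quantitative HTS in 25 mM Hepes pH 7.5 containing 0.01% Triton X-100: human 15hLO-1 at 40 nM, arachidonic acid at 50 uM, 6 min turnover. Product quantified via ferrous oxidation/xylenol orange, 573:405 nm absorbance ratio.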
ERK AVP inh – blocks ERK signaling stimulated by vasopressin. HEK293-V1b, vasopressin-stimulated pERK AlphaScreen. Potency, µM (series often up to 57.5 µM), inactives show at the top dose activity, negative = inhibition, usual class: inhibitors. 72,000 compounds, 0.99% hits. AID 995; also: nearly all actives have a fitted effect of over 55% in size
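Overnight-seeded V1b-HEK293 cells in 1% FBS got compound, then vasopressin (25 nM final, 5 min, 37C), then lysis buffer. AlphaScreen detection of phospho-ERK; activity normalized to basal and full-stimulation controls.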
* = called active by the depositor; ? = inconclusive; nt = no result given; ! = not active in a repeat; [ ] = dose if it differs, or a comment. An excerpt weighted towards active compounds, which were near 6.1% of everything screened. Unless noted, calls follow the shape of the dose curve; as a rule, active = well fitted curve in the direction sought with a large enough effect; inconclusive = small, poorly fitted or top-dose-only effect, or another doubt; inactive = no such curve, though single readings can be large; an effect the other way counts as inactive or inconclusive. Unless noted, % is scaled to controls: 0 for no effect and ±100 for the full control effect; potency is read from the fitted curve at half-maximal effect.

SMILES	Hsp90 Hop PPI	Tau filament bind	Bst PK mod	FLuc inh	ALOX15 inhib	ERK AVP inh
O=c1[nH]c(=O)n(Cc2ccccc2)c(O)c1C=NCCCn1ccnc1	16µM*	0%	>57	4%	13%	1%
COc1ccc(OC)c(C(O)C(C)N)c1 (stereo unspecified)	nt	nt	>26	1%[25.5 µM]	0%	30%
Cc1cc2c(C(C)C)c(O)c(O)c(C=O)c2c(O)c1-c1c(C)cc2c(C(C)C)c(O)c(O)c(C=O)c2c1O	?	1µM*	nt	-6%	?	25µM*!
O=C(NC(=O)c1c(F)cccc1F)Nc1cc(Cl)c(OC(F)(F)C(F)C(F)(F)F)cc1Cl (stereo unspecified)	nt	nt	nt	nt	16µM*	-4%
C=CCN1C[C@H](C)N([C@@H](c2ccccc2)c2ccc(C(=O)N(CC)CC)cc2)C[C@H]1C	?	11%	nt	-1%	-15%[25.6 µM]	-6%
O=C(O)c1cc[c]([Hg][S]c2ncnc3nc[nH]c23)cc1	-5%[11 µM]	-10%[11.4 µM]	nt	?	0.79µM*	4%[11.5 µM]
O=C1C(Cl)=C(Cl)C(=O)C(Cl)=C1Cl	-5%	3%	nt	nt	0.16µM*	?
C=C(C)[C@@H]1CN[C@H](C(=O)O)[C@H]1CC(=O)O	-6%	-1%	nt	0%	nt	nt
COC(=O)[C@@H]1C[C@@H]1[C@@H](NP(=O)(c1ccccc1)c1ccccc1)c1ccccc1	-9%	7%	nt	nt	nt	nt
C[C@@H]1CC[C@@]2(OC1)O[C@H]1[C@@H](O)[C@H]3[C@@H]4CC[C@H]5C[C@@H](O[C@@H]6O[C@H](CO)[C@H](O[C@@H]7O[C@H](CO)[C@@H](O)[C@H](O[C@@H]8OC[C@@H](O)[C@H](O)[C@H]8O)[C@H]7O[C@@H]7O[C@H](CO)[C@@H](O)[C@H](O[C@@H]8O[C@H](CO)[C@@H](O)[C@H](O)[C@H]8O)[C@H]7O)[C@H](O)[C@H]6O)[C@H](O)C[C@]5(C)[C@H]4CC[C@]3(C)[C@H]1[C@@H]2C	-9%	78%	nt	nt	2%	32µM*
COc1cc2c(cc1O)C[C@H]1c3c(cc(O)c(OC)c3-2)CCN1C	-4%	40µM*!	nt	2%[11.4 µM]	-15%[25.6 µM]	21%[25.7 µM]
O=c1cc(-c2ccc(O)c(O)c2)oc2cc(O)cc(O)c12	-7%	?	nt	1%[11.4 µM]	2.5µM*	-9%
CCCOc1ccc2[nH]cc(C3=CCNCC3)c2n1	-6%	?	nt	13µM*	?	12%
N#Cc1ccc(CN2CC[C@@]3(CCCNC3)C2)cc1	1%	14%	nt	-1%[11.4 µM]	1%	-10%
c1ccoc1	1%	6%	nt	nt	0%	40%
O=C(O)Cc1ccc([N+](=O)[O-])cc1[N+](=O)[O-]	-3%[11 µM]	-2%[11.4 µM]	nt	1%[11.4 µM]	4%[11.4 µM]	8%[11.5 µM]
COc1cc2c(cc1OC)[C@@H]1C(=O)c3ccc(OC)c(CC=C(C)C)c3OC1CO2 (stereo partly specified)	nt	nt	nt	nt	16µM*	-11%
ClC=CCl	3%	-10%	nt	nt	-10%	20%
N[C@H](CCl)C(=O)O	-5%	5%	nt	0%	-18%	-16%
C[C@@H]1[C@H]2C=C[C@@H]1[C@@H](c1c3ccc(=O)c(O)c-3oc3c(O)c(O)ccc13)[C@@H]2C(=O)O	?	?	nt	-4%[11.4 µM]	?	7%[11.5 µM]
O=c1cccc2n1C[C@H]1C[C@@H]2CN(CCO)C1	6%	13%	nt	1%[11.4 µM]	nt	nt
C[C@@]12C=CC(=O)C=C1CC[C@@H]1C2=CC[C@]2(C)[C@@H]1CC[C@H]2C(=O)CN1CCN(c2cc(N3CCCC3)nc(N3CCCC3)n2)CC1	-14%	6.3µM*	nt	1%	?	?
CC(C)Nc1ccc(Nc2ccccc2)cc1	?	16µM*	nt	nt	?	-7%
CCn1c(N)c(C(=O)NC)sc1=S	-3%	-6%	>57	-2%	4µM*	-1%
NNC(=O)c1ccc(O)cc1	-2%	7%	nt	13µM*	-6%	-4%
SMILES	Hsp90 Hop PPI	Tau filament bind	Bst PK mod	FLuc inh	ALOX15 inhib	ERK AVP inh
Nc1ccc(-c2ccc(N)c(O)c2)cc1O	?	5µM*	nt	nt	?	-22%
COc1ccc2c(c1)[C@@]13CCCCC1[C@@H](C2)N(C)CC3 (stereo partly specified)	nt	nt	nt	nt	0%	-14%
Cc1onc(-c2ccccc2Cl)c1C(=O)OCC(=O)c1ccc2c(c1)OCCO2	19%	1%	nt	16µM*	0%	5%
C#CCN1C(C)=C(C(=O)CCO)[C@@H](c2cccc(-n3oo3)c2)C(C(=O)OC)=C1C	-19%	40µM*	nt	3%	-13%[25.6 µM]	?
N[C@@H]1CCc2cc(O)c(O)cc2C1	-4%	0%	nt	-20%	4%	-16%
NCCCCN=C(N)N	-4%	40µM*!	nt	1%	?	4%
C=C1CC[C@H](O)C/C1=C/C=C1\CCC[C@]2(C)[C@@H]([C@H](C)CCCC(C)C)CC[C@@H]12	-4%	?	nt	nt	16µM*	13%
CN[C@H]1[C@H]2[C@H]3CCN2C[C@@H]1O3	0%	?	nt	1%[11.4 µM]	nt	nt
CCC[C@@H]1CC2=CC(=O)CC[C@]2(C)[C@@H]2CC[C@@]3(C)[C@H](CC[C@]3(O)CCC(=O)O)[C@H]12	-5%	-28%	nt	2%	-13%[25.6 µM]	12%
O=c1[nH]c(=O)n(CCc2ccccc2)c(O)c1C=NCCCn1ccnc1	nt	nt	>26	-1%[25.5 µM]	nt	nt
CCSC(=O)Cl	4%	12%	nt	nt	-7%	2%
C[C@]12Cc3cn4c(nc3C=C1CC[C@H]1[C@@H]2CC[C@@]2(C)[C@H]1CC[C@@]2(O)C#N)nc1ccccc14	-8%	11%	nt	-3%	15%	-4%
Nc1ccccc1-c1ccccc1	0%	-10%	nt	nt	-5%	-5%
CC[C@@]12CCCN3CC[C@@]4(c5ccc(OC)c(O)c5N(C(C)=O)[C@H]4CC1)[C@H]32	-2%	32%	nt	3%[11.4 µM]	nt	nt
NC(N)=Nc1ccc2[nH]c3c(c2c1)C[C@]1(O)[C@@H]2Cc4ccc(O)c5c4[C@]1(CCN2CC1CC1)[C@H]3O5	-23%	58%	nt	7%	1.3µM*	?
N[C@@H](CP(=O)(O)O)C(=O)O	-3%[11 µM]	5%[11.4 µM]	nt	2%[11.4 µM]	0%[11.4 µM]	13%[11.5 µM]
CCCN1CCc2cc(O)cc3c2[C@H]1Cc1ccc(O)c(O)c1-3	-25%	25µM*	nt	-11%	8%	?
CCOc1ccc(Br)c(C2(O)CC(C)N(C)CC2C)c1 (stereo unspecified)	4%	9%	nt	25µM*	-7%	-9%
CN(c1ccccc1)S(=O)(=O)c1cccc(C(=O)N2CCN(c3ccccn3)CC2)c1	-2%	14%	>57	4%	3%	25µM*
CN(C)c1ccc(P(=S)(N(C)C)N(C)C)cc1	0%	2%	>57	-2%	-1%	4%
CCCCn1c(N)c(C(=O)NCCN2CCOCC2)c2nc3ccccc3nc21	?	7%	>57	4%	-11%	-15%
O=C(Oc1ccccc1)N1CCC[C@@]2(CCN(Cc3ccccc3)C2)C1	-4%	-2%	nt	2%[11.4 µM]	2%	-2%
O=CN1CCCCC1C1CC[C@H]2CCCCN2C1 (stereo partly specified)	nt	nt	nt	nt	-2%[25.6 µM]	-21%
